Assay results from ChEMBL document CHEMBL1961873, “Compounds: GSK PKIS; Assays: Nanosyn kinase panel” (2012).

Experiments:
[1] = target: Calcium/calmodulin-dependent protein kinase type II subunit alpha (Homo sapiens) (UniProt Q9UQM7); conditions: at 1 µM;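 also: reported value is a mean percent inhibition of CAMK2A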
[2] = target: Calcium/calmodulin-dependent protein kinase type II subunit delta (Homo sapiens) (UniProt Q13557); conditions: at 0.1 µM
[3] = target: Calcium/calmodulin-dependent protein kinase type II subunit delta (Homo sapiens) (UniProt Q13557); conditions: at 1 µM
[4] = target: T1, Calcium/calmodulin-dependent protein kinase type IV (Homo sapiens) (UniProt Q16566); conditions: at 0.1 µM
T1 sequence (whole entry): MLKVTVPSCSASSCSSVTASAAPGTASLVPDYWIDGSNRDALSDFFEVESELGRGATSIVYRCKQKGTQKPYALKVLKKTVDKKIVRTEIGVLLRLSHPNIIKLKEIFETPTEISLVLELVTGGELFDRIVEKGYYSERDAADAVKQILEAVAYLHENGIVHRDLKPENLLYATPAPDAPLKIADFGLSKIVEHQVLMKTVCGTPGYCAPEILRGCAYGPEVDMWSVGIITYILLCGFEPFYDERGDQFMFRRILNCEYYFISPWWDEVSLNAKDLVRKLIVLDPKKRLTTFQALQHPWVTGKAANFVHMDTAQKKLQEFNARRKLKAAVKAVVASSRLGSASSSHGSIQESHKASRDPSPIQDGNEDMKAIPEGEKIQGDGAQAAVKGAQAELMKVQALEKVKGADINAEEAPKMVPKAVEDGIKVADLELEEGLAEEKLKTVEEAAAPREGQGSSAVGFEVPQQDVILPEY

[5] = target: T1, Calcium/calmodulin-dependent protein kinase type IV (Homo sapiens); conditions: at 1 µM
[6] = target: T2, Serine/threonine-protein kinase Chk1 (Homo sapiens) (UniProt O14757); conditions: at 0.1 µM
T2 sequence (whole entry): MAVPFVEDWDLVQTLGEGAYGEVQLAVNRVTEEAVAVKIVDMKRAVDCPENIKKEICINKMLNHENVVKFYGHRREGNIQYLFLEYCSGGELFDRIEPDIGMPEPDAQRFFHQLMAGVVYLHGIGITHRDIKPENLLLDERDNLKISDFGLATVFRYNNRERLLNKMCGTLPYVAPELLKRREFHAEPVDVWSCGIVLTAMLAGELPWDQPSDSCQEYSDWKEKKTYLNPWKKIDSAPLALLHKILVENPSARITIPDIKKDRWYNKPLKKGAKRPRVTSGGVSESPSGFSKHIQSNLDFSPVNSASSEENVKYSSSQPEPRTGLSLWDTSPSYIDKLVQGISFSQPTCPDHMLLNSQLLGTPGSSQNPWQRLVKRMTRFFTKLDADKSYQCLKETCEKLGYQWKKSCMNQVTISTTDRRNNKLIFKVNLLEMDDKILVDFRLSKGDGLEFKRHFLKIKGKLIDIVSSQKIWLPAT

[7] = target: T2, Serine/threonine-protein kinase Chk1 (Homo sapiens); conditions: at 1 µM
[8] = target: Serine/threonine-protein kinase Chk2 (Homo sapiens) (UniProt O96017); conditions: at 0.1 µM
[9] = target: Serine/threonine-protein kinase Chk2 (Homo sapiens) (UniProt O96017); conditions: at 1 µM
[10] = target: Death-associated protein kinase 1 (Homo sapiens) (UniProt P53355); conditions: at 0.1 µM
[11] = target: Death-associated protein kinase 1 (Homo sapiens) (UniProt P53355); conditions: at 1 µM
[12] = target: T3, Serine/threonine-protein kinase DCLK2 (Homo sapiens) (UniProt Q8N568); conditions: at 0.1 µM
T3 sequence (whole entry): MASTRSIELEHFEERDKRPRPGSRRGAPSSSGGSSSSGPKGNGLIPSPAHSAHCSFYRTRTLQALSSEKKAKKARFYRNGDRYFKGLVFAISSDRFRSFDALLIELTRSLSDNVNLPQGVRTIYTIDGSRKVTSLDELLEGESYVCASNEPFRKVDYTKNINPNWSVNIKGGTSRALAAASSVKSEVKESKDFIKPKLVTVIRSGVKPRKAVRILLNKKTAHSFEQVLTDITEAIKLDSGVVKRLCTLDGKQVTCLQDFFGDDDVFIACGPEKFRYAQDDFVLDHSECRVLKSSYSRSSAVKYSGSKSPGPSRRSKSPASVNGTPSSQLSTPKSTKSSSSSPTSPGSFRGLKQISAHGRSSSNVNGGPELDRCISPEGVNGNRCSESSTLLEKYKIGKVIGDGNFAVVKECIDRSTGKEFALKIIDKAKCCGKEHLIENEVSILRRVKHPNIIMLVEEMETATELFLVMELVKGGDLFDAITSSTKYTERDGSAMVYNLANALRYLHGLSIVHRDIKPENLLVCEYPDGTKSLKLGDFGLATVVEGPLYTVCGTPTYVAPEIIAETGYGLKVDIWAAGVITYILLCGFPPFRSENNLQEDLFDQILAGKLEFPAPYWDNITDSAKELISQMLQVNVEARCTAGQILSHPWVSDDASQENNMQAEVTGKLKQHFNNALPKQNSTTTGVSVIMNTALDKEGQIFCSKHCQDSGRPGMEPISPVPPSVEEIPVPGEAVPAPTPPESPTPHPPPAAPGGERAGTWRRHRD

[13] = target: T3, Serine/threonine-protein kinase DCLK2 (Homo sapiens); conditions: at 1 µM
[14] = target: MAP kinase-activated protein kinase 2 (Homo sapiens) (UniProt P49137); conditions: at 0.1 µM
[15] = target: MAP kinase-activated protein kinase 2 (Homo sapiens) (UniProt P49137); conditions: at 1 µM
[16] = target: MAP kinase-activated protein kinase 3 (Homo sapiens) (UniProt Q16644); conditions: at 0.1 µM
[17] = target: MAP kinase-activated protein kinase 3 (Homo sapiens) (UniProt Q16644); conditions: at 1 µM
[18] = target: Serine/threonine-protein kinase MARK1 (Homo sapiens) (UniProt Q9P0L2); conditions: at 0.1 µM
[19] = target: Serine/threonine-protein kinase MARK1 (Homo sapiens) (UniProt Q9P0L2); conditions: at 1 µM
[20] = target: MAP/microtubule affinity-regulating kinase 3 (Homo sapiens) (UniProt P27448); conditions: at 0.1 µM;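 also: mean percent inhibition of MARK3 kinase activity, measured within the GSK PKIS screening panel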
Sequence of MAP/microtubule affinity-regulating kinase 3 (Homo sapiens) (P27448 whole entry, looked up): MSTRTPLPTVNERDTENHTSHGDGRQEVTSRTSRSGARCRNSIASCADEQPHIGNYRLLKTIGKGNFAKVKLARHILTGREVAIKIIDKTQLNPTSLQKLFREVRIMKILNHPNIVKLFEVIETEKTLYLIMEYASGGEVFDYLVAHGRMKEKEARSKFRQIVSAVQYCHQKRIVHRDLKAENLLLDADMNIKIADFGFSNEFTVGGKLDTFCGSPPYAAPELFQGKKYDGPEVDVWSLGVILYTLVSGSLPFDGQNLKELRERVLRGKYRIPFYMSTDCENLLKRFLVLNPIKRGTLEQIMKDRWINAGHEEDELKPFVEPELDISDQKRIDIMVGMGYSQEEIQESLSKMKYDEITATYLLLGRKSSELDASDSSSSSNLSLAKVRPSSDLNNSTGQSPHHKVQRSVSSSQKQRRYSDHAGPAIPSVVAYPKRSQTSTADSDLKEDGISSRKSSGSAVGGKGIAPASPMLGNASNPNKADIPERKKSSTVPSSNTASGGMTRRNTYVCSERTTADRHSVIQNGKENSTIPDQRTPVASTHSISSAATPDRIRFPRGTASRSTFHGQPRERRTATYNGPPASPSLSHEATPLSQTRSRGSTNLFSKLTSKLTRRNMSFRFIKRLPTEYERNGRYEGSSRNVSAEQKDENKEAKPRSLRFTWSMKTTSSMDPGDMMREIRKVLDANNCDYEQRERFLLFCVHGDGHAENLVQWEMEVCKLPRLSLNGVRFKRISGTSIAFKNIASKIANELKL

Sequence of MAP kinase-activated protein kinase 2 (Homo sapiens) (P49137 whole entry, looked up): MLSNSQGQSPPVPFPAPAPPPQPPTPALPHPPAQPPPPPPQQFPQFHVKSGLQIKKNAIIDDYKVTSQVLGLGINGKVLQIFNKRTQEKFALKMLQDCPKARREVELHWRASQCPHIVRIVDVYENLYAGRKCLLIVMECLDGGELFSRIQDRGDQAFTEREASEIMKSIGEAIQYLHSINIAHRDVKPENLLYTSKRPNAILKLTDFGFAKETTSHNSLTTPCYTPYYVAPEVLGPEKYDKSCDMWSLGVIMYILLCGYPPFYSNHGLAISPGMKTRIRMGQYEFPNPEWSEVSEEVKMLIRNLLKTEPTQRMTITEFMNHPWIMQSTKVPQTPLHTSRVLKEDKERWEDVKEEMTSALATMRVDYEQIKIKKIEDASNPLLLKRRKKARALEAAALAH
Sequence of Serine/threonine-protein kinase MARK1 (Homo sapiens) (Q9P0L2 whole entry, looked up): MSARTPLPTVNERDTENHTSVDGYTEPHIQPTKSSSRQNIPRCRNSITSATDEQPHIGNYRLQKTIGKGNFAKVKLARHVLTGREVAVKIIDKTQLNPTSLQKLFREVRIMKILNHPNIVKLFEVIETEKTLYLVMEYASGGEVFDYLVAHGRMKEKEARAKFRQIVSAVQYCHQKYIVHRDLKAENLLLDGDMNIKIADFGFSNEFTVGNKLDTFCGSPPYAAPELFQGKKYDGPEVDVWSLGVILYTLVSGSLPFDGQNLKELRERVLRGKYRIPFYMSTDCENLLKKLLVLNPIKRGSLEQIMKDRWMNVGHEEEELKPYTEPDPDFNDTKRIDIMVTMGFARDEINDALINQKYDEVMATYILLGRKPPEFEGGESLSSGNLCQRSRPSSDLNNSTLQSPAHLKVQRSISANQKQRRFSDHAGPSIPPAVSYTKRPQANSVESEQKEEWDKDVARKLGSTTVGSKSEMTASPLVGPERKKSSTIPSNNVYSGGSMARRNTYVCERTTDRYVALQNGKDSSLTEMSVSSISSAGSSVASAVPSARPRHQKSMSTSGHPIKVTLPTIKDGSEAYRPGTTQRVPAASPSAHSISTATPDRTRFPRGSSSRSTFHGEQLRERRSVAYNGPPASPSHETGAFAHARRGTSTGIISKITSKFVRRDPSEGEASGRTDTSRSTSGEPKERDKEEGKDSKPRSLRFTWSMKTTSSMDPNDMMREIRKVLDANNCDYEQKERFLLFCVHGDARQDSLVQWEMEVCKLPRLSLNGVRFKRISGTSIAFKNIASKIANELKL
Sequence of Death-associated protein kinase 1 (Homo sapiens) (P53355 whole entry, looked up): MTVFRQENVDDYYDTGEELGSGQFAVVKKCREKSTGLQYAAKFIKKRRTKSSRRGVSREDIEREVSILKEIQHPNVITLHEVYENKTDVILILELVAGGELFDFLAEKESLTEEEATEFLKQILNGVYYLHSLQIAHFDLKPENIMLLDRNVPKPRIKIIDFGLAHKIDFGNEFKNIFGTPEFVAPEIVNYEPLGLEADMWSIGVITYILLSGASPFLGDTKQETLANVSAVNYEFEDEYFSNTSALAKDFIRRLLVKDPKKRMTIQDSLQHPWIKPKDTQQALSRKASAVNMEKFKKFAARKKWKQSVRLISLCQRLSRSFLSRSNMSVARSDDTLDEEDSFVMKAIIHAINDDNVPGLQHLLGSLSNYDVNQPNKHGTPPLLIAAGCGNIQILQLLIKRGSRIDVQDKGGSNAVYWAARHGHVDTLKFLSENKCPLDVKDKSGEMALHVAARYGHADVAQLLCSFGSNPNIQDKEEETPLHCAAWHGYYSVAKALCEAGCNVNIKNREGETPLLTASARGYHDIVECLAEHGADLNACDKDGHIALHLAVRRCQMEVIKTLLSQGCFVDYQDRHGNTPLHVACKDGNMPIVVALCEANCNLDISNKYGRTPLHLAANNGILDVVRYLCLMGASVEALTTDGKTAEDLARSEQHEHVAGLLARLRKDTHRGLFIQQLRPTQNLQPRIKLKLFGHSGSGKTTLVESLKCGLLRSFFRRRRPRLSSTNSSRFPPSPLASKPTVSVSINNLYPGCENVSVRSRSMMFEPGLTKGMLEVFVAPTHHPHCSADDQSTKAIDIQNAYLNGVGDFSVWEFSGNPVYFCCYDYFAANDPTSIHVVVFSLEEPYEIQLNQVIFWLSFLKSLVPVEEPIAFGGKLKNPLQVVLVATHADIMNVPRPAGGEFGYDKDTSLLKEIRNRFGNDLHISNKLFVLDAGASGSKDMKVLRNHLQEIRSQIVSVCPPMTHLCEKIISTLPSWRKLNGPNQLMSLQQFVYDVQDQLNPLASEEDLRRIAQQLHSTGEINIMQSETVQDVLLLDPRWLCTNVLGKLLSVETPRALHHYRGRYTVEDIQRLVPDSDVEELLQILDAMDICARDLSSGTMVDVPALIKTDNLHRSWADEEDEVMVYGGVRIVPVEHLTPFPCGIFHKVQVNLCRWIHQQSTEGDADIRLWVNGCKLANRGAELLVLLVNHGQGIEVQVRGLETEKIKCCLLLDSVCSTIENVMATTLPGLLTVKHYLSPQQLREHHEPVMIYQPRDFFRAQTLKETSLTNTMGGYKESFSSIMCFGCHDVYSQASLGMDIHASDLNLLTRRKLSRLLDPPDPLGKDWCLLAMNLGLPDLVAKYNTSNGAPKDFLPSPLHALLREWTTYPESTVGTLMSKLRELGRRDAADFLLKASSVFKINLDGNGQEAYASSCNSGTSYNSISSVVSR
Sequence of Calcium/calmodulin-dependent protein kinase type II subunit delta (Homo sapiens) (Q13557 whole entry): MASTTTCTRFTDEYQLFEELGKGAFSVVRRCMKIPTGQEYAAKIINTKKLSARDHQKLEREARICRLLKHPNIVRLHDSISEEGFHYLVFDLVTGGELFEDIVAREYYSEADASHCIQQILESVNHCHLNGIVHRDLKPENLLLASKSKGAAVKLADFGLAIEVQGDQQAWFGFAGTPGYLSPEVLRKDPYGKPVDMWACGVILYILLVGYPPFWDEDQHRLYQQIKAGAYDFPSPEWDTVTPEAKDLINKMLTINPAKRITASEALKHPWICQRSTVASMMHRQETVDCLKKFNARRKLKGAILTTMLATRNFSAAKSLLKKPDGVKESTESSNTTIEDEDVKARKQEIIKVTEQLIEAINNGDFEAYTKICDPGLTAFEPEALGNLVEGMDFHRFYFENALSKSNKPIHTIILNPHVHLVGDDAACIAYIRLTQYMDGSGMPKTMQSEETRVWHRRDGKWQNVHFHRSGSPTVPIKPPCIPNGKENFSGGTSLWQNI
Sequence of Serine/threonine-protein kinase Chk2 (Homo sapiens) (O96017 whole entry): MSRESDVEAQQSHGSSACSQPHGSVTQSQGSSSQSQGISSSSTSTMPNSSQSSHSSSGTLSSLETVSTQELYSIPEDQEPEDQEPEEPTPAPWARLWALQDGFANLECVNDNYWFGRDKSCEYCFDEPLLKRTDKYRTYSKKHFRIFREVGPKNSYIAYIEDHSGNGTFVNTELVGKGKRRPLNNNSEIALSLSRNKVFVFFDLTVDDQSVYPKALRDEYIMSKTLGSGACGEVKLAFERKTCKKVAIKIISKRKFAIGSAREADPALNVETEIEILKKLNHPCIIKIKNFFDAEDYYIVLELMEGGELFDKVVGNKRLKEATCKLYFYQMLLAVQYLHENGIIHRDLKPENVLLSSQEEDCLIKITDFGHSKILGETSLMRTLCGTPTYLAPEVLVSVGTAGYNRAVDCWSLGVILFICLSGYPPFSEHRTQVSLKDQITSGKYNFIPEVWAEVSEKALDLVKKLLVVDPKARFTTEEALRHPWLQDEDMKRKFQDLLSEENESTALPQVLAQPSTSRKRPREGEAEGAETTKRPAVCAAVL
Sequence of Calcium/calmodulin-dependent protein kinase type II subunit alpha (Homo sapiens) (Q9UQM7 whole entry): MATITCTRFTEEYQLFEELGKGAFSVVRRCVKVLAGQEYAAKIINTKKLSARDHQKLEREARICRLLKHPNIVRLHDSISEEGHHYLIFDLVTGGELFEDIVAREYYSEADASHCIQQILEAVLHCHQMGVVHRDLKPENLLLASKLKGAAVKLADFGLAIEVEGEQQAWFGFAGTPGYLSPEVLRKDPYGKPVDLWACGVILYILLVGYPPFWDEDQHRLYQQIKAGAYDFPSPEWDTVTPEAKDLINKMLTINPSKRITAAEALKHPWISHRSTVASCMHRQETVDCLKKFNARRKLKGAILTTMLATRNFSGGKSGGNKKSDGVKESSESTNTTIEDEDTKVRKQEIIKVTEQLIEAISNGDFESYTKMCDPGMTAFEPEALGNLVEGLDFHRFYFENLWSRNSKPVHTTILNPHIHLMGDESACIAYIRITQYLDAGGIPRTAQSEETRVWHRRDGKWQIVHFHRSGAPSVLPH

Row | SMILES | inhibition [1] [%] | inhibition [2] [%] | inhibition [3] [%] | inhibition [4] [%] | inhibition [5] [%] | inhibition [6] [%] | inhibition [7] [%] | inhibition [8] [%] | inhibition [9] [%] | inhibition [10] [%] | inhibition [11] [%] | inhibition [12] [%] | inhibition [13] [%] | inhibition [14] [%] | inhibition [15] [%] | inhibition [16] [%] | inhibition [17] [%] | inhibition [18] [%] | inhibition [19] [%] | inhibition [20] [%]
1 | c1ccc(Nc2ncc(-c3ccccc3)o2)cc1 | 3.27 | 3.06 | 6.25 | 1.79 | 3.97 | 6.09 | 8.99 | 0.95 | 2.54 | 6.27 | 5.31 | 0.92 | 3.72 | 1.35 | 2.04 | 4.43 | 5.91 | 1.31 | 4.58 | 1.16
2 | COc1cccc(-n2ncc3c(N/N=C/c4ccc(C)cc4)ncnc32)c1 | 5.56 | 4.56 | 12.5 | 1.46 | 4.68 | -5.6 | -5.11 | -1.83 | 2.47 | -3.26 | -4.37 | 0.26 | 2.82 | -0.94 | 0.98 | -0.57 | -0.87 | 3.16 | 6.21 | 2.69
3 | ON=C1CCc2cc(-c3nc(C4CCNCC4)[nH]c3-c3ccncc3)ccc21 | 3.5 | 16.1 | 2.8 | 1.25 | 1.79 | 0.67 | 1.05 | 0.01 | 0.8 | 0.46 | 1.92 | 2.56 | -0.17 | -0.64 | -0.71 | 8.04 | 26.9 | 0.47 | 1.75 | 0.82
4 | CS(=O)(=O)CCNCc1nc(-c2ccc3ncnc(Nc4ccc(OCc5cccc(C(F)(F)F)c5)cc4)c3c2)cs1 | 2.45 | 2.93 | 3.53 | 0.68 | 1.44 | 1.74 | 5.07 | 1.74 | 5.27 | 3.32 | 2.59 | -1.01 | 0.18 | 0.97 | 1.7 | 2.23 | 2.67 | 1 | 1.98 | 0.8
5 | Cc1ccc(O)cc1Nc1ccnc2ccc(S(C)(=O)=O)cc12 | 6.06 | 3.19 | 3.36 | -1.1 | -1.84 | 8.75 | 9.21 | 8.1 | 15.1 | 12.2 | 13.2 | 2.11 | 1.09 | 4.78 | 5.17 | 14.2 | 24.2 | 4.73 | 7.33 | 2.7
6 | CCCN1CCCC(c2ccc(Nc3nc(Nc4cc(F)ccc4C(N)=O)c4cc[nH]c4n3)c(OC)c2)C1 (stereo not given) | 44.9 | 26.9 | 72.8 | 7.83 | 36.1 | -4.38 | 8.07 | 48.9 | 79.1 | 3.54 | 47.1 | 2.57 | 7.08 | 2.17 | 3.54 | 8.62 | 17.3 | 11 | 52.9 | 19.9
7 | NS(=O)(=O)c1ccc(NC=C2C(=O)Nc3ccc4ncsc4c32)cc1 | 13.7 | 7.83 | 30.6 | 0.83 | 6.33 | 14.5 | 48 | 7.15 | 33.2 | 4.96 | 24.9 | 0.84 | 7.25 | 2.28 | 4.38 | 5.09 | 5.58 | 30.8 | 67.3 | 17.8
